Among the data in PMC7862700, “An all-to-all approach to the identification of sequence-specific readers for epigenetic DNA modifications on cytosine” are binding signal values, retold here.

Common to all, as to assay: DAPPL (digital affinity profiling via proximity ligation, sequencing); 10 mM Tris-HCl pH 7.5, 50 mM NaCl, 1 mM DTT, 4% glycerol, room temperature, 30 min; GST-TFs on glutathione beads, 16-mer random dsDNA library, 0.1% formaldehyde crosslink after washing; high values mean tight binding
For one experiment, the target named is T1, FLI1 (Homo sapiens, UniProt Q01543 1-452).
T1 sequence: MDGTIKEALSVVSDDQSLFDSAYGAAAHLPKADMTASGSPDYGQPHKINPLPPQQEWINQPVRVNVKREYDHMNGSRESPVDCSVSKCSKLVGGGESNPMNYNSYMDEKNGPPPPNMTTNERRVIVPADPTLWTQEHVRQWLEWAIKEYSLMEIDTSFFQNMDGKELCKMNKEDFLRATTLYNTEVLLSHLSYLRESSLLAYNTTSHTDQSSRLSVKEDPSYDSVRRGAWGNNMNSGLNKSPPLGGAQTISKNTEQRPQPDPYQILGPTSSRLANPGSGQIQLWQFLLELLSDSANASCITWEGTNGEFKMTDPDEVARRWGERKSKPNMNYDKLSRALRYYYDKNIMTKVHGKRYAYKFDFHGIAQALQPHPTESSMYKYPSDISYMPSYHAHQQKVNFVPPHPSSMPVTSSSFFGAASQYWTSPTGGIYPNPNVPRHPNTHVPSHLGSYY
Conditions: protein: recombinant; tags: N-terminal GST; dsDNA, one strand shown. The method in brief:
(§1)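 Pools were built from human transcription factors expressed in yeast as GST fusions, captured on glutathione beads and DNA-barcoded, along with a tag-only sample. Incubation with 200 nmole of a 16-mer random double-stranded DNA library lasted 30 min at room temperature in Tris/NaCl/DTT/glycerol buffer, and was followed by washing, 0.1% formaldehyde crosslinking, proximity ligation, PCR amplification and Illumina NextSeq500 sequencing. Binding signal is the quotient of each hexamer's read frequency for a factor and its frequency for the tag-only sample.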

Another experiment addresses T2, ELK1 (Homo sapiens, UniProt P19419 1-428).
T2 sequence: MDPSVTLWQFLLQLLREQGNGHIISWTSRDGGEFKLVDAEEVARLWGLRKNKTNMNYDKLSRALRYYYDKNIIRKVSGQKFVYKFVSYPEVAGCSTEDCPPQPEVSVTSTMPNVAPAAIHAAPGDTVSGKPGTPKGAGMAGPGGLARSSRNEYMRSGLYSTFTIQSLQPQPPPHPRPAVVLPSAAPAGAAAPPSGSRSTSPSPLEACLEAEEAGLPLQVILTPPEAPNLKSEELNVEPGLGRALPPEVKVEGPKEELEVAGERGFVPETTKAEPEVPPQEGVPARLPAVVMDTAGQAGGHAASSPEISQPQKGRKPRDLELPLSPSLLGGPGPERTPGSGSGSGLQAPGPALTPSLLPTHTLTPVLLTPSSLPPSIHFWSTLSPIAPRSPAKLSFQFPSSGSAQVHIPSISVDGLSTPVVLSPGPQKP
Conditions: protein: recombinant; tags: N-terminal GST; dsDNA, one strand shown. An outline of the steps: as §1

Another experiment concerns the target T3, GABPA (Homo sapiens, UniProt Q06546 1-454).
T3 sequence: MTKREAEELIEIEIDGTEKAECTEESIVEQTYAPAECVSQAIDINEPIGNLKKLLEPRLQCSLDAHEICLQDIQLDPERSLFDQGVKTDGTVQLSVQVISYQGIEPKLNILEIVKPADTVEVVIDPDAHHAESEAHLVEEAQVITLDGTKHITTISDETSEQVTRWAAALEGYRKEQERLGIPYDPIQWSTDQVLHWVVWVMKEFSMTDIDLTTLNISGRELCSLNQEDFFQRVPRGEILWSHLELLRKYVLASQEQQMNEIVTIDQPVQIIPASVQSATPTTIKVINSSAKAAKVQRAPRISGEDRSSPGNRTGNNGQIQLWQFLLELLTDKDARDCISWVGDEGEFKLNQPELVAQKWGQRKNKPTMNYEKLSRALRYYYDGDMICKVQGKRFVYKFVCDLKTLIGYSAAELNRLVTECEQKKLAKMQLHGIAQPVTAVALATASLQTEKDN
The conditions noted are these: protein: recombinant; tags: N-terminal GST; dsDNA, one strand shown. An outline of the steps: as §1

A further experiment concerns the target T4, ERG (Homo sapiens, UniProt P11308 1-479).
T4 sequence: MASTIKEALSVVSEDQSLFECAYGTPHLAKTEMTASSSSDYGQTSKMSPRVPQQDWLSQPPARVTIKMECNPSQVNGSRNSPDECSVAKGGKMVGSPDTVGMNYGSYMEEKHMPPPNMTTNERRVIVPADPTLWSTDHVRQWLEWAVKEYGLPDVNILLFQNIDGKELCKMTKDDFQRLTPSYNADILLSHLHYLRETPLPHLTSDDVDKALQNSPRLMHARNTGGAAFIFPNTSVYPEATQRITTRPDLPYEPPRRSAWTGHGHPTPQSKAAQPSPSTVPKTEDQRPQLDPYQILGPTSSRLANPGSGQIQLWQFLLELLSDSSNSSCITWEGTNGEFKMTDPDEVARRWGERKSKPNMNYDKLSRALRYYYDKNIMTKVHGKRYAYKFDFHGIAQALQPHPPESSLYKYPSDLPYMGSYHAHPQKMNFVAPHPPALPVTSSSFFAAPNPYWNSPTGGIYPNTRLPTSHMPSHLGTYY
The conditions noted are these: protein: recombinant; tags: N-terminal GST; dsDNA, one strand shown. An outline of the steps:
as §1

Another experiment deals with ELF1 (Homo sapiens, UniProt P32519 1-619). Conditions: protein: recombinant; tags: N-terminal GST; dsDNA, one strand shown. The method in brief: as §1
The target of a further experiment is T5, EHF (Homo sapiens, UniProt Q9NZC4 1-300).
T5 sequence: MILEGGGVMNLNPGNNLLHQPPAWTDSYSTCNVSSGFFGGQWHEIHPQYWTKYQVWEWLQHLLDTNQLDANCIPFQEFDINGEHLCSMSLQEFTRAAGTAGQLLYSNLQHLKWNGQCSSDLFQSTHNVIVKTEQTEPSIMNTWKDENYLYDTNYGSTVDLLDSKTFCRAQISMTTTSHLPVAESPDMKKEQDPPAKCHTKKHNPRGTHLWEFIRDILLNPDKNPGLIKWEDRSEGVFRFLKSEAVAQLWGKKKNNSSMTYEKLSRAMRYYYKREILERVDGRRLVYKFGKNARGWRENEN
The conditions noted are these: protein: recombinant; tags: N-terminal GST; dsDNA, one strand shown. The method in brief: as §1

For the next experiment, the target named is SPI1 (Homo sapiens, UniProt P17947 1-270). Conditions: protein: recombinant; tags: N-terminal GST; dsDNA, one strand shown. An outline of the steps:
as §1

The target of a further experiment is SPIB (Homo sapiens, UniProt Q01892 1-262). Conditions: protein: recombinant; tags: N-terminal GST; dsDNA, one strand shown. An outline of the steps: as §1
The next experiment concerns the target T6, ELK3 (Homo sapiens, UniProt P41970 1-407).
T6 sequence: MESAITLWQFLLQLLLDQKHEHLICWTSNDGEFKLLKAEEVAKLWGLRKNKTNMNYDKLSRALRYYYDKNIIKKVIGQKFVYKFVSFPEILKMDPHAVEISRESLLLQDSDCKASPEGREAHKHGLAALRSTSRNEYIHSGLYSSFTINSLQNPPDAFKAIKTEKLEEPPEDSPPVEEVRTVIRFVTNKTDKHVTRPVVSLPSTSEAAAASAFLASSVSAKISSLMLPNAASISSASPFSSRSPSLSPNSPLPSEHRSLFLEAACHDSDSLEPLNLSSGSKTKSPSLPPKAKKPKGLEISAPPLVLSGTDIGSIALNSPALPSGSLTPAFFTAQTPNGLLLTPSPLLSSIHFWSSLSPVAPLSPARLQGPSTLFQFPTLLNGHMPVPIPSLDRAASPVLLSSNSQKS
Conditions: protein: recombinant; tags: N-terminal GST; dsDNA, one strand shown. The method in brief: as §1

The next experiment addresses T7, FEV (Homo sapiens, UniProt Q99581 1-238).
T7 sequence: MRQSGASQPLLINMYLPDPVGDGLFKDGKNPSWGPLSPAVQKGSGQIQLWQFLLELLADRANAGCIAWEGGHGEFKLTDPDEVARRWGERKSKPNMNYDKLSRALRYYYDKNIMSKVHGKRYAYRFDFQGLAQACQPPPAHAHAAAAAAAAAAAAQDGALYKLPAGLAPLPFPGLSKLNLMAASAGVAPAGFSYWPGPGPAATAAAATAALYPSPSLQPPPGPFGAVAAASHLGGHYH
The conditions noted are these: protein: recombinant; tags: N-terminal GST; dsDNA, one strand shown. The method in brief: as §1

The target of the next experiment is ETV5 (Homo sapiens, UniProt P41161 1-510). The conditions noted are these: protein: recombinant; tags: N-terminal GST; dsDNA, one strand shown. The method in brief: as §1
Another experiment deals with HSF1 (Homo sapiens, UniProt Q00613 1-529). The conditions noted are these: protein: recombinant; tags: N-terminal GST; chain copies: 3; dsDNA, one strand shown. An outline of the steps: as §1
The target in the next experiment is T8, SPIC (Homo sapiens, UniProt Q8N5J4 1-248).
T8 sequence: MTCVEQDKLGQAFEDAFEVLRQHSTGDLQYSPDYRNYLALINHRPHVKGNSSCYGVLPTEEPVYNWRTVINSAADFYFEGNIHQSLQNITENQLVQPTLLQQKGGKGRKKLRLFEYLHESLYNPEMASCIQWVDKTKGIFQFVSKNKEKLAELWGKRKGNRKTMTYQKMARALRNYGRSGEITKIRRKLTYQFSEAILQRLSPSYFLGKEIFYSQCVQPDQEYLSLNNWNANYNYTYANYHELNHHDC
Conditions: protein: recombinant; tags: N-terminal GST; dsDNA, one strand shown. An outline of the steps:
as §1

Another experiment concerns the target ELF4 (Homo sapiens, UniProt Q99607 1-663). Conditions: protein: recombinant; tags: N-terminal GST; dsDNA, one strand shown. An outline of the steps:
as §1

A further experiment addresses T9, ELK4 (Homo sapiens, UniProt P28324-2 1-405).
T9 sequence: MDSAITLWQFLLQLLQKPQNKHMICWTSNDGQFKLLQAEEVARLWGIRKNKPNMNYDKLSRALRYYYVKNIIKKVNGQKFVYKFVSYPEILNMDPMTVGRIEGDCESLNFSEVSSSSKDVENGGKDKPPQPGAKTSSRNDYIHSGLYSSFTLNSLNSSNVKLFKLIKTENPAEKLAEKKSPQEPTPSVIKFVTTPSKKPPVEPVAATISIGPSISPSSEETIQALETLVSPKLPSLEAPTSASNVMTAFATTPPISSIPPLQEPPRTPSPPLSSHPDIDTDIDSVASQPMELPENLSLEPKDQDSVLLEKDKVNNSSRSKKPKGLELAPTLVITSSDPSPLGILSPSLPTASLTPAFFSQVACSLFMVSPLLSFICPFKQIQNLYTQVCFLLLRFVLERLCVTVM
The conditions noted are these: protein: recombinant; tags: N-terminal GST; dsDNA, one strand shown. An outline of the steps:
as §1

A further experiment concerns the target T10, ETV2 (Homo sapiens, UniProt O00321 1-342).
T10 sequence: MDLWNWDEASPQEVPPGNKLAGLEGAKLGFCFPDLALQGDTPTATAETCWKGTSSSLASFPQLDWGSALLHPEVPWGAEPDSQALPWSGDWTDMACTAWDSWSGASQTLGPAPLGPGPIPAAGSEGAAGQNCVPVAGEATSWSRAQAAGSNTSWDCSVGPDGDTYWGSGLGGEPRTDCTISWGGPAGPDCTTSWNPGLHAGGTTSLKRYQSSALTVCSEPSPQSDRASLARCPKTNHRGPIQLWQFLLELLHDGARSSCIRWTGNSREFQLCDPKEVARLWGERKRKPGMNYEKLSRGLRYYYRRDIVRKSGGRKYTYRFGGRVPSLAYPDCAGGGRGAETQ
Conditions: protein: recombinant; tags: N-terminal GST; dsDNA, one strand shown. An outline of the steps:
as §1

For the next experiment, the target named is T11, ELF3 (Homo sapiens, UniProt P78545 1-371).
T11 sequence: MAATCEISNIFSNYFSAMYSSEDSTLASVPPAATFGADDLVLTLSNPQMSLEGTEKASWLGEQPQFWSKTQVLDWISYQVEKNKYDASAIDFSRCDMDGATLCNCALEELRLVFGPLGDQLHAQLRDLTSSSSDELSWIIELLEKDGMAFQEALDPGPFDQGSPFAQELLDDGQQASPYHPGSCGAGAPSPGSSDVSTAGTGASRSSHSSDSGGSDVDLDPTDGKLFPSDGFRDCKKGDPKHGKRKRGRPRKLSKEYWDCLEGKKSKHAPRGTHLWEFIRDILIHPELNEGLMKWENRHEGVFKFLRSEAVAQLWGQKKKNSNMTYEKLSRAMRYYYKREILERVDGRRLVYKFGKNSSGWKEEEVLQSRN
Conditions: protein: recombinant; tags: N-terminal GST; dsDNA, one strand shown. An outline of the steps: as §1

For another experiment, the target named is CRX (Homo sapiens, UniProt O43186 1-299). The conditions noted are these: protein: recombinant; tags: N-terminal GST; dsDNA, one strand shown. An outline of the steps: as §1
The target in the next experiment is ETV1 (Homo sapiens, UniProt P50549 1-477). The conditions noted are these: protein: recombinant; tags: N-terminal GST; dsDNA, one strand shown. An outline of the steps: as §1
ETV1, sequence (P50549 whole entry): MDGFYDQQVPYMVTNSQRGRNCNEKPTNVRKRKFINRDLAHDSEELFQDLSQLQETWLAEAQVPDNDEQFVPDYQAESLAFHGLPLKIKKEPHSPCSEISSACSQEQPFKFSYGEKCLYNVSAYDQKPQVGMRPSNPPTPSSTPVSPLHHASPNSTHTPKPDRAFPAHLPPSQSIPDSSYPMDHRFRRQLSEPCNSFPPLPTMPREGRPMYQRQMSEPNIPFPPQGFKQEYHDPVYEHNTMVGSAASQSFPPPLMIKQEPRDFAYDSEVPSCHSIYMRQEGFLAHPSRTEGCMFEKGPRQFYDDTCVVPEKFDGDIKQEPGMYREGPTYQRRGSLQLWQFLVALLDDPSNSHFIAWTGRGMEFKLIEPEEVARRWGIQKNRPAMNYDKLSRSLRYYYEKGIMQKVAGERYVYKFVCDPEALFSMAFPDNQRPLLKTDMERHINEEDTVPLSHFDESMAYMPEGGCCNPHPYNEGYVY

ELF4, sequence (Q99607 whole entry): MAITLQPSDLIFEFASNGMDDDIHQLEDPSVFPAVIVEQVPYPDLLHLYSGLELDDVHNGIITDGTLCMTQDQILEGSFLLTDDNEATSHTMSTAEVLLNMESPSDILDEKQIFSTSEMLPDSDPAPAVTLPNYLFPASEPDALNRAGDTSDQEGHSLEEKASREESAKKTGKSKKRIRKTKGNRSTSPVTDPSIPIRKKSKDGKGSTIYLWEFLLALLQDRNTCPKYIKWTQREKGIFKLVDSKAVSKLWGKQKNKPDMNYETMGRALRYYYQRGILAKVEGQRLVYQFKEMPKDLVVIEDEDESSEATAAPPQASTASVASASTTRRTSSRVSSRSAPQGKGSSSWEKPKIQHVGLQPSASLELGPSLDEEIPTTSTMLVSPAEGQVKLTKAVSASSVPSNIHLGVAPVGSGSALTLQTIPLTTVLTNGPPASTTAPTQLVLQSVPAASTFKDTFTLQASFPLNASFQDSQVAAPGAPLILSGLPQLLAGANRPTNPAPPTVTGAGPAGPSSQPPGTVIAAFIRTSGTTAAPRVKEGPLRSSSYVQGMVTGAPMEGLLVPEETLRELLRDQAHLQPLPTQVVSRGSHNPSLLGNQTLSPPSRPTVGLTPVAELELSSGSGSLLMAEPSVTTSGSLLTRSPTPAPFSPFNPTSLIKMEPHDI
SPIB, sequence (Q01892 whole entry): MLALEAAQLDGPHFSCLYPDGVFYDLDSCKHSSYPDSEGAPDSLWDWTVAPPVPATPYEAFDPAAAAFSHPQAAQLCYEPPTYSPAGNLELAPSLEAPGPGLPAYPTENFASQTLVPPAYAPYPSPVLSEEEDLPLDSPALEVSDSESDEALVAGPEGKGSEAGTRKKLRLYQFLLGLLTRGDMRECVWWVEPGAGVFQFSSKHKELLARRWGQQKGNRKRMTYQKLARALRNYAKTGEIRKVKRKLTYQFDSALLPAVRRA
ETV5, sequence (P41161 whole entry): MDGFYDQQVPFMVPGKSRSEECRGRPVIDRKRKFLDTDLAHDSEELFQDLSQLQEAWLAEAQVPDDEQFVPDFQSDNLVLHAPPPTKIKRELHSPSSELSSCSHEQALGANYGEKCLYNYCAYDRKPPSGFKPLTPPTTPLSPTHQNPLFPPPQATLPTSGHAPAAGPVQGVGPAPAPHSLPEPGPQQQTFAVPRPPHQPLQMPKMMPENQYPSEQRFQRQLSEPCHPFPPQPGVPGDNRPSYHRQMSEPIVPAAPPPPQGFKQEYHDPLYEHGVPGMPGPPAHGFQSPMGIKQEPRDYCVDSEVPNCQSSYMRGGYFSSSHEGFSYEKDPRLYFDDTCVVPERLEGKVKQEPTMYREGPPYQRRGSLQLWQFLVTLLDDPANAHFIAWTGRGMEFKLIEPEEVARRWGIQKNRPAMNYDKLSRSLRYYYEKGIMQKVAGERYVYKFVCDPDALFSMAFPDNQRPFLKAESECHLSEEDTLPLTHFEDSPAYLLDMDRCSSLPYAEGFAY
CRX, sequence (O43186 whole entry): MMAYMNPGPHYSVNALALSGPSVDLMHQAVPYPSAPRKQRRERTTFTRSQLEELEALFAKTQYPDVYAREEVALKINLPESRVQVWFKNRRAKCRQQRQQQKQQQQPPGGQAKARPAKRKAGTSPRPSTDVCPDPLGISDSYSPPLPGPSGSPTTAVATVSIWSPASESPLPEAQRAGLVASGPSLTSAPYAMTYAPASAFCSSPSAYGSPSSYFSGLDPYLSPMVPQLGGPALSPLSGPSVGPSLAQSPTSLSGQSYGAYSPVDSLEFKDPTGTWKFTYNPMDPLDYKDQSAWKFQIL
ELF1, sequence (P32519 whole entry): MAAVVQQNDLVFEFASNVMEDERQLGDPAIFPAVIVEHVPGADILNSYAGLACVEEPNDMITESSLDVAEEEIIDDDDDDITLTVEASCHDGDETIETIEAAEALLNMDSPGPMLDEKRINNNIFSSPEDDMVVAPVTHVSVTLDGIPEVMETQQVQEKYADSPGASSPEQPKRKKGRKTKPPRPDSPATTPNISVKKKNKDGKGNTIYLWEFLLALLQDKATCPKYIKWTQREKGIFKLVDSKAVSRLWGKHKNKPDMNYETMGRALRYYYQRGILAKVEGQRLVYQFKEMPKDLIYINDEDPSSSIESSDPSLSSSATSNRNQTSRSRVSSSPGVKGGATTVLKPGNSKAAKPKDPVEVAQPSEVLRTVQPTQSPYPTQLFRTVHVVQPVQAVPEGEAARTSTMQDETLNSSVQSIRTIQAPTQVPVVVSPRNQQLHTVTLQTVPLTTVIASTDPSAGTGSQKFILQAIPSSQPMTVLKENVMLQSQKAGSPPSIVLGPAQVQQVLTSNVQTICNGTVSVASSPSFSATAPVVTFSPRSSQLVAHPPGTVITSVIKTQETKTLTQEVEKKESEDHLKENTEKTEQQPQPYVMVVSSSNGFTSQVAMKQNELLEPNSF
HSF1, sequence (Q00613 whole entry): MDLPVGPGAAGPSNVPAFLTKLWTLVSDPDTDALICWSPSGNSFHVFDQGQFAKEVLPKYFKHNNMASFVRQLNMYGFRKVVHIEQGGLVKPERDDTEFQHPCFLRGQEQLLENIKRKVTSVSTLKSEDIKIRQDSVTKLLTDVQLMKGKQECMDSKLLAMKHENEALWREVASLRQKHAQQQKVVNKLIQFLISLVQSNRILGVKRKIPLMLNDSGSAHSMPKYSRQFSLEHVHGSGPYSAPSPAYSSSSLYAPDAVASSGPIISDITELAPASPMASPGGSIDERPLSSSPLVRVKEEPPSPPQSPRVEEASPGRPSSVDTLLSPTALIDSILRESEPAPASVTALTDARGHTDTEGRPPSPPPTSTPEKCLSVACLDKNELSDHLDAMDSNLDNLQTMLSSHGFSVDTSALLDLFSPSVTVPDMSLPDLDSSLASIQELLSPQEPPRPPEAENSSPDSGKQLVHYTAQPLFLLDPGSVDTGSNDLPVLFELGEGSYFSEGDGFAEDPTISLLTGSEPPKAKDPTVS

Turning to CAGCTT, the binding signal with FLI1 was 1.2 fold enrichment (6-mer frequency, TF over GST control); in the experiment with ELK1, 1.27 fold enrichment (6-mer frequency, TF over GST control); with GABPA, 1.22 fold enrichment (6-mer frequency, TF over GST control); with ERG, 1.2 fold enrichment (6-mer frequency, TF over GST control); with ELF1, 1.26 fold enrichment (6-mer frequency, TF over GST control); with EHF it was 1.22 fold enrichment (6-mer frequency, TF over GST control). In addition, the binding signal was 1.19 fold enrichment (6-mer frequency, TF over GST control) in the experiment with SPI1; 1.2 fold enrichment (6-mer frequency, TF over GST control) in the experiment with SPIB; 1.3 fold enrichment (6-mer frequency, TF over GST control) with ELK3; 1.2 fold enrichment (6-mer frequency, TF over GST control) with FEV; 1.17 fold enrichment (6-mer frequency, TF over GST control) with ETV5; 1.43 fold enrichment (6-mer frequency, TF over GST control) with HSF1. Further, the binding signal was 1.01 fold enrichment (6-mer frequency, TF over GST control) with SPIC; 1.19 fold enrichment (6-mer frequency, TF over GST control) with ELF4; 1.24 fold enrichment (6-mer frequency, TF over GST control) with ELK4; 1.36 fold enrichment (6-mer frequency, TF over GST control) with ETV2; 1.19 fold enrichment (6-mer frequency, TF over GST control) with ELF3; 1.9 fold enrichment (6-mer frequency, TF over GST control) with CRX. Also, in the experiment with ETV1, the binding signal is 1.16 fold enrichment (6-mer frequency, TF over GST control).
